Source: PubChem BioAssay (National Center for Advancing Translational Sciences (NCATS))
Gal4-VP16 FLuc = Gal4-VP16 reporter inhibition counter-screen; Drosophila S2 Gal4-VP16 UAS-luciferase, luminescence, 20 h; Potency, µM (titrated, usually from 53.6 µM), hits mostly inhibitors; hit rate 3.5% among 310,000; AID 2546;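 also: Gal4-VP16 expression switched on by copper sulfate through the metallothionein promoter; nearly all actives have a fitted effect of over 50% in size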
PINK1 modulator = modulators of PINK1 expression; PINK1 immunofluorescence, high-content cytometry, 24 h; Potency, µM (highest dose often 76.6 µM), usual class: activators; hit rate 0.2% among 410,000; AID 624263; active = well fitted activation curve with a large enough effect; inconclusive = small, poorly fitted or top-dose-only effect; cell line not stated here; also: nearly all actives have a fitted effect of over 65% in size
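PINK1 protein, normally rapidly degraded, was detected by immunofluorescence after 24 hour compound treatment of a stable cell line. Titration data (5 concentrations) came from laser-scanning cytometry, with CCCP-treated wells as controls.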
Sfp inh = Sfp phosphopantetheinyl transferase inhibition; Q9F4F7; Biochemical Sfp PPTase activity, qHTS; Potency, µM, most hits filed as inhibitors; hit rate 3.5% among 310,000;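 also: the enzyme is Sfp with the accession as filed and its product quenches rhodamine fluorescence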
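Fluorescence-quenching assay with 15 nM Sfp, 5 uM rhodamine-CoA and 12.5 uM BHQ-2-labelled ybbR peptide in pH 7.6 Hepes/MgCl2 buffer. Enzyme was pre-incubated with compound for 15 min at room temperature. Rate was taken from the 30-min fluorescence change (525/598 nm).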
RORg inh = blocks mouse ROR gamma transcriptional activity; hit rate 5.4% among 310,000; AID 2551; Potency, µM (highest dose often 53.6 µM), usual class: inhibitors; Drosophila S2 Gal4-RORgamma UAS-luciferase reporter, 20 h; also: nearly all actives have a fitted effect of over 60% in size
Target sequence (P51450 whole entry, looked up, the tested form may be a part): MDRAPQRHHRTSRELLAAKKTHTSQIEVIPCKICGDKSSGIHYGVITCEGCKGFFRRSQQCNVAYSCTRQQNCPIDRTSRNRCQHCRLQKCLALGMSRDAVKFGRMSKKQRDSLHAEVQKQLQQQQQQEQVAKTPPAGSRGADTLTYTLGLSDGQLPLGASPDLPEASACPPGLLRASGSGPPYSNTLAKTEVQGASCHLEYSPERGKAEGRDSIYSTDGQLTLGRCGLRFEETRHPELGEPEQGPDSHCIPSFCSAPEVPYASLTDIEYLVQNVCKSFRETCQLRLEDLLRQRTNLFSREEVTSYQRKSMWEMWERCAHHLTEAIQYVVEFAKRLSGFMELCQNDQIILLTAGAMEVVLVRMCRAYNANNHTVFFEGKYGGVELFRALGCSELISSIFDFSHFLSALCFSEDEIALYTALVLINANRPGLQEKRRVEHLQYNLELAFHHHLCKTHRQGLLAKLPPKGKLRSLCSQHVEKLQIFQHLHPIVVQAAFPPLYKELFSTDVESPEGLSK
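Drosophila S2 cells stably expressing Gal4-DBD/mouse RORγ fusion under metallothionein promoter plus UAS-luciferase; compound 1 h, then 700 uM CuSO4 induction for 20 h at ambient temperature; inhibition read as reduced luminescence.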
Epigenetic reg = derepresses silenced GFP reporter in murine cells. murine LDR cells, GFP reporter derepression, 30 h. Potency, µM (highest dose often 53.9 µM), usual class: activators. hit rate 0.2% among 280,000. AID 1865; also: nearly all actives have a fitted effect of over 60% in size
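In this reporter-derepression format, murine cells bearing a silenced integrated CMV-GFP locus incubate with test compound (30 h, 37 C), then are washed and imaged; fluorescent objects of 20–120 um count as induced cells.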
ClpP mod = qHTS Assay for Activators of ClpP; ATP-dependent Clp protease proteolytic subunit (Bacillus subtilis (strain 168)), P80244; purified B. subtilis ClpP, FRET peptide cleavage, 20 min; Potency, µM (series often up to 57.5 µM); hit rate 1.9% among 340,000; active = well fitted falling curve with a large enough effect; inconclusive = small, poorly fitted or top-dose-only effect; inactive = no such curve, though single readings can be large or run the other way; also: the source files actives as falling curves though it sought activators and does not explain the sign; nearly all actives have a fitted effect of over 65% in size
Target sequence (P80244 whole entry, looked up): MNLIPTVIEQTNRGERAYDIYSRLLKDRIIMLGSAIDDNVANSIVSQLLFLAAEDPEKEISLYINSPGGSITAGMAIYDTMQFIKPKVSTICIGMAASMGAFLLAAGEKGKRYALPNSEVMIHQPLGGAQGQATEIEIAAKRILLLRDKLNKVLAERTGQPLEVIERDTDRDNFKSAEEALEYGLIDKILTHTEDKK
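ClpP 10 microg/mL final, pH 8 Tris/KCl buffer with BSA, glycerol, Tween-20; compound pinned in; FRET-FV substrate; RT 20 min; Ex320/Em430; ΔFRET vs ADEP 5.8 microM, DMSO, no enzyme.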
Hits are given with their value; i = inactive; ? = inconclusive; nt = no result shown; ! = not confirmed by another sample; [ ] = another dose, or the depositor's remark. Compounds with a hit are over-represented: about 8.1% of the library has one in this group of screens. Unless noted, calls follow the shape of the dose curve; as a rule, active = well fitted curve in the direction sought with a large enough effect; inconclusive = small, poorly fitted or top-dose-only effect, or another doubt; inactive = no such curve, though single readings can be large; an effect the other way counts as inactive or inconclusive.

SMILES | Gal4-VP16 FLuc | PINK1 modulator | Sfp inh | RORg inh | Epigenetic reg | ClpP mod
COc1cc(OC)cc(-c2nnc(SCc3cccc(C(=O)O)c3)o2)c1 | 7.08µM | i | i | ? | i | i
NC1=NC[C@H](c2ccccc2)N1CCCCC1CCCCC1 | i | i | i | i | i | i
O=C1[C@@H]2C[C@@H]3C[C@H]1C[C@@](O)(C3)C2 | i | nt | i | i | nt | nt
CCc1ccc(NC(=S)Nc2cc(OC)c(NC(=O)C(C)C)cc2OC)cc1 | 17.8µM | i | i | 8.91µM | i | nt
CCC(C)NC(=O)c1ccc2nc(-c3ccco3)c(-c3ccco3)nc2c1 (stereo not drawn) | nt | i | nt | nt | nt | i
O=C(N/N=C/c1cccs1)c1cc(C2CC2)nc2ccccc12 | 18µM | i | i | 10µM | i | i
CCCc1cc(C(=O)Nc2sc3c(c2C#N)CCC3)no1 | i | i | 50µM | ? | i | i
COc1ccc(NC2=Nc3cccc4cccc2c34)cc1 | ? | i | i | 13µM | i | i
O=c1c2ccccc2[nH]c(=S)n1Cc1cccs1 | 3.16µM | i | i | 1.58µM | i | nt
COc1ccc(C2(C(=O)NCC3Cc4cccc(-c5nc(C)cnc5C)c4O3)CCCC2)cc1 (stereo not drawn) | nt | i | nt | nt | nt | nt
Cc1cccc(NC(=O)CSc2nc(C3CC3)nc3ccccc23)c1 | i | i | i | i | nt | nt
O=C1CN(/N=C/c2ccc([N+](=O)[O-])o2)C(=O)N1 | i | i | i | i | i | i
COc1ccc(N2C(S)=C(C#N)C(=O)NC23CCCCC3)cc1 | ? | i | 18µM | ? | ? | nt
CCN(CC)CCCNC(=O)CCC(=O)NNc1nc2ccccc2c2nc(C)nn12 | ? | i | i | 17.8µM | i | i
Cc1ccc(/C=N/NC(=O)c2ccccn2)s1 | 22µM | i | ? | ? | i | i
CC1(C)Cc2nc3sc(C(=O)NCCCO)c(N)c3cc2CS1 | ? | i | 40µM | ? | i | nt
COc1ccc(N2CCN(c3ccc(NC(=O)C4CCCCC4)cc3C#N)CC2)cc1 | i | i | i | i | i | 28µM
C=C(C)COc1ccc(-c2ncncc2-c2ccccc2OC)c(O)c1 | ? | i | i | i | nt | nt
CCCCN(C(=O)CCC(=O)O)C1CC(=O)N(c2ccc(OCCC)cc2)C1=O (stereo not drawn) | i | i | i | i | i | i
CC(=O)C1=C(C)NC(SCc2cccc([N+](=O)[O-])c2)=C(C#N)C1c1ccco1 (stereo not drawn) | i | i | i | i | i | i
CC(=O)Nc1ccc(Nc2nc(-c3sc(C)nc3C)cs2)cc1 | i | i | i | ? | nt | i
COC(=O)c1ccc(CN2CCC3(CCC(CNC(=O)c4ccco4)O3)CC2)cc1 (stereo not drawn) | nt | i | nt | nt | nt | nt
Cc1cc(C)c2c(-n3cccc3)c(C(=O)NCCCN3CCCCC3C)sc2n1 (stereo not drawn) | nt | i | nt | nt | i | i
Oc1ccccc1N=Cc1sc2ccccc2c1Cl | ? | i | 56.2µM | i | ? | i
CCOc1ccc2nc(N3CCCC3C(=O)N3CCC(c4nc5ccccc5o4)CC3)nc(C)c2c1 (stereo not drawn) | nt | i | nt | nt | nt | nt
SMILES | Gal4-VP16 FLuc | PINK1 modulator | Sfp inh | RORg inh | Epigenetic reg | ClpP mod
CCOc1cc(/C=N/N=C(\N)c2nonc2N)cc(Br)c1OCc1cccc2ccccc12 | ? | i | i | 13µM | i | i
CC(C)c1ccc(S(=O)(=O)c2nnn3c2nc(NCCc2ccccc2)c2sccc23)cc1 | nt | i | nt | nt | i | 25µM
C=C(C)COc1ccc(-c2n[nH]c(C)c2-c2ccc(Br)cc2)c(O)c1 | 4.5µM | ? | i | 3.2µM | i | i
CC(NC(=S)NCCc1ccccc1)C(c1cccs1)N1CCN(Cc2ccccc2)CC1 (stereo not drawn) | ? | 16µM | i | 5µM | i | i
CCn1c(/C=C/c2ccc(O)c(O)c2)nc2ccccc2c1=O | i | i | 79µM | i | nt | i
Cc1c(C(=O)N2CC[C@@H]3CCCC[C@H]3C2)sc2ncnc(NCCc3ccccn3)c12 | nt | i | nt | nt | nt | nt
COc1ccc(-c2csc(NC(=S)NC(=O)c3cccs3)n2)cc1OC | 14µM | i | 32µM | 4.5µM | i | nt
CCCCNC(=S)Nc1ccc(Cl)cc1 | ? | i | i | 7.08µM | i | i
CCn1c(C)cc(C=C2C(=O)c3ccccc3C2=O)c1C | i | i | i | 11µM | i | nt
COC(=O)c1sc2ccccc2c1NC(=O)c1ccc(S(=O)(=O)N2CC(C)CC(C)C2)cc1 (stereo not drawn) | i | i | i | i | i | i
NC(=S)N/N=C/c1ccc(-c2ccc(SC(F)F)cc2)o1 | 1.1µM | i | ? | 0.5µM | ? | nt
COc1cccc(Cc2nc3cccnc3n2C2CCN(Cc3ccc(C)s3)CC2)c1 | nt | i | nt | nt | nt | nt
O=C1CN(CCN2CC(=O)NC(=O)C2)CC(=O)N1 | nt | i | nt | nt | nt | i
CCOC(=O)c1ccc(NC2=CC(=O)C(=O)c3ccccc32)cc1 | ? | i | 50.1µM | ? | i | i
CC(=O)c1ccc(F)c(-c2cc(C)cc3c2OC(CNC(=O)c2ccnn2C)C3)c1 (stereo not drawn) | nt | i | nt | nt | nt | nt
COc1ccc(N2CCN(C(=O)c3cccc(NC(=O)c4nsc5ccccc45)c3)CC2)cc1 | nt | i | nt | nt | i | i
Cn1c(OCc2cccnc2)nc2c1c(=O)n(Cc1ccc(Cl)cc1)c(=O)n2C | nt | nt | nt | nt | nt | i
Cc1ccc2c(Br)cc(Br)c(O)c2n1 | 0.71µM | nt | ? | 0.25µM | nt | nt
Cc1c(C(=O)NCc2ccccc2Cl)sc2nc[nH]c(=O)c12 | nt | i | nt | nt | i | 40µM
COc1ccc(-c2csc(NC(=S)NC(=O)c3ccc(S(=O)(=O)N(C)C)cc3)n2)cc1OC | ? | i | i | 2.8µM | nt | i
Nc1nc(=S)n(-c2ccccc2)[nH]1 | i | i | 28µM | ? | i | nt
Cc1[nH]nc2c1C(c1cc(Br)cs1)C(C#N)=C(N)O2 (stereo not drawn) | 7.1µM | i | ? | 0.71µM | ? | i
CSc1ccccc1NC(=O)c1ccc([N+](=O)[O-])cc1 | i | i | 56µM | i | i | i
CC(C)(C)OC(=O)N1CCC[C@H]1C(=O)N/N=C/c1cccc2cccnc12 | i | i | 45µM | ? | i | i
Cc1cc(C)c2nc(NNC(=O)c3ccc(S(=O)(=O)N4CC(C)CC(C)C4)cc3)sc2c1 (stereo not drawn) | 7.9µM | i | ? | 2µM | i | i
SMILES | Gal4-VP16 FLuc | PINK1 modulator | Sfp inh | RORg inh | Epigenetic reg | ClpP mod
CCOc1ccc(NC(=O)C(=O)NCCc2sc(-c3ccc(C)cc3)nc2C)cc1 | nt | i | nt | nt | i | i
CCCCC[C@H](O)/C=C/[C@@H]1[C@@H](C/C=C\CCCC(=O)O)[C@H](O)C[C@H]1O | i | nt | i | i | i | nt
CCC(=O)Nc1ccc(-c2nnc(SCc3ccccc3)n2C)cc1 | nt | i | nt | nt | nt | i
Cc1ccc(/C=c2\sc3nc(-c4cccnc4)nn3c2=O)cc1 | i | i | i | i | i | 14.1µM
COc1cccc(CCNc2ncnc3sc(C(=O)N4CCN(C)CC4)c(C)c23)c1 | nt | i | nt | nt | nt | nt
COc1ccc(OC(=O)/C=C/c2ccc([N+](=O)[O-])cc2)cc1 | 8.9µM | i | i | ? | nt | nt
Oc1ccc(C(=S)N2CCN(Cc3ccccc3)CC2)cc1 | i | i | 16µM | i | i | i
Cc1ccc(N2C(=O)N(CC(=O)Nc3cc(F)ccc3C)C(=O)C2C)cc1 (stereo not drawn) | nt | i | nt | nt | nt | i
